# Measurements from PubChem BioAssay (NCATS).
# Inconclusive results are not listed. A call without a number means that no potency is given here. Calls of active or inactive are those of the source. Unless noted, calls follow the shape of the dose curve; as a rule, active = well fitted cell-killing curve with a large enough effect; inconclusive = small, poorly fitted or top-dose-only effect; inactive = flat fitted curve, though single readings scatter.
# Key:
# [1] = Cell Viability - LYMP2-025 (AID 976);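 also: series mostly up to about 92 µM; cells exposed to compound for 24 h at 37 °C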
# Method in brief: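 Seed 2500 LYMP2-025 cells/well; 5 hr at 37 C; add compound; 24 hr at 37 C; add CellTiter-Glo; 30 min RT; read luminescence. AC50 from Hill-modelled concentration-response.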
# [2] = Cell Viability - LYMP2-006 (AID 978); also: series mostly up to about 92 µM; nearly all actives have a fitted effect of over 60% in size
# Method in brief: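 Cells are seeded at 2500 per well and rested 5 hr at 37 C. Compounds are added across a concentration series for 24 hr at 37 C, after which ATP is quantified by luciferase luminescence.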
# [3] = Cell Viability - LYMP2-007 (AID 979);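 also: cells exposed to compound for 24 h before reading; nearly all actives have a fitted effect of over 60% in size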
# Method in brief: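 Luminescent ATP signal (CellTiter-Glo) serves as the viability read-out after 24 hr compound treatment of lymphoblastoid cells in complete medium at 37 C. Concentration-response data were fitted to the Hill equation to give AC50 values.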
# [4] = Cell Viability - LYMP2-010 (AID 981); also: nearly all actives have a fitted effect of over 55% in size
# Method in brief: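 Luminescent ATP signal (CellTiter-Glo) served as the viability read-out. Cells of the human lymphoblastoid line were treated with compound over a concentration range for 24 hours at 37 C, and AC50 values came from Hill-equation modeling.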
# [5] = Cell Viability - LYMP2-012 (AID 982);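 also: cellular ATP by luciferase luminescence where a drop means cytotoxicity; cells exposed to compound for one day before reading; nearly all actives have a fitted effect of over 55% in size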
# [6] = Cell Viability - LYMP2-014 (AID 983);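 also: series mostly up to about 92 µM; cells exposed to compound for 24 h at 37 °C; nearly all actives have a fitted effect of over 50% in size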
# Method in brief: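 Luminescent ATP signal (CellTiter-Glo, 30 min at room temperature) serves as the viability read-out after 24 hr compound exposure at 37 C. Cells were seeded at 2500 per well and settled 5 hr beforehand.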
# [7] = Cell Viability - LYMP2-016 (AID 984); also: nearly all actives have a fitted effect of over 55% in size
# Method in brief: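 Cells were seeded at 2500 per well and rested 5 hr before a 24 hr compound exposure at 37 C. Viability was then gauged as cellular ATP by luciferase luminescence, with AC50 values fitted to the Hill equation.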
# [8] = Cell Viability - LYMP2-018 (AID 985); also: nearly all actives have a fitted effect of over 50% in size
# Method in brief: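 Luminescent ATP signal (CellTiter-Glo, read after 30 min at room temperature) reports viable cells after 24 hr compound treatment at 37 C. Concentration-response data were fitted to the standard Hill equation for AC50.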
# [9] = Cell Viability - LYMP2-022 (AID 987); also: nearly all actives have a fitted effect of over 55% in size
# Method in brief: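 qHTS: human lymphoblastoid cells 2500/well; 5 hr 37 C; cpd added; 24 hr 37 C; CellTiter-Glo, 30 min RT; luminescence. AC50 via Hill fit; tetraoctylammonium bromide positive ctrl.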
# [10] = Cell Viability - LYMP2-024 (AID 988); also: nearly all actives have a fitted effect of over 60% in size
# Method in brief: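 Steps: seed 2500 cells/well, 5 hr 37 C; add compound, 24 hr 37 C; add CellTiter-Glo, 30 min room temperature; read luminescence. AC50 derived by Hill modelling of concentration-dependent ATP loss.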
# [11] = Cell Viability - LYMP2-026 (AID 989);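 also: cells exposed to compound for 24 h at 37 °C; nearly all actives have a fitted effect of over 50% in size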
# Method in brief: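 Luminescent ATP signal (CellTiter-Glo, 30 min room temperature) measures viable lymphoblastoid cells after 24 hr compound treatment at 37 C. Decreased ATP reflects acute toxicity; AC50 values come from Hill-equation modeling.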
# [12] = Cell Viability - LYMP1-002 - Assay at 24 hr (AID 993)
# Method in brief: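 Cells plated 2500/well, 5 hr 37 C; compounds added, 24 hr 37 C; CellTiter-Glo added, 30 min RT; luminescence read. Tetraoctylammonium bromide positive control. Hill-equation AC50.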
# [13] = Cell Viability - LYMP1-002 - Assay at 40 hr (AID 994); also: nearly all actives have a fitted effect of over 60% in size
# Method in brief: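 Luminescent ATP signal served as the viability readout, with decreases taken as toxicity. Cells were treated with compounds across a concentration range for 40 hours at 37 C, and AC50 values came from standard Hill modeling.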
# [14] = qHTS Assay for Identification of Small Molecule Inducers of Hypoxia Response (AID 2120; active = well fitted curve in the direction sought with a large enough effect in the signal ratio, with a control signal flat, not every such curve was filed as active; the % refers to the signal ratio)
# Method in brief: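 ME-180 HRE-bla cells plated in Opti-MEM/0.5% dialyzed FBS, rested 4-5 h, then dosed with compound titrations by pin tool. After 17 h at 37 degrees C, CCF4 dye loaded 2.5 h at RT; 460/530 nm ratio gave %Activity and AC50.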
# [15] = molecular target: Bile acid receptor (Homo sapiens) (UniProt Q96RI1); assay: qHTS assay for small molecule antagonists of farnesoid X receptor signaling (AID 588526; calls by dose curve)
# Bile acid receptor (Homo sapiens), sequence (Q96RI1 whole entry, looked up): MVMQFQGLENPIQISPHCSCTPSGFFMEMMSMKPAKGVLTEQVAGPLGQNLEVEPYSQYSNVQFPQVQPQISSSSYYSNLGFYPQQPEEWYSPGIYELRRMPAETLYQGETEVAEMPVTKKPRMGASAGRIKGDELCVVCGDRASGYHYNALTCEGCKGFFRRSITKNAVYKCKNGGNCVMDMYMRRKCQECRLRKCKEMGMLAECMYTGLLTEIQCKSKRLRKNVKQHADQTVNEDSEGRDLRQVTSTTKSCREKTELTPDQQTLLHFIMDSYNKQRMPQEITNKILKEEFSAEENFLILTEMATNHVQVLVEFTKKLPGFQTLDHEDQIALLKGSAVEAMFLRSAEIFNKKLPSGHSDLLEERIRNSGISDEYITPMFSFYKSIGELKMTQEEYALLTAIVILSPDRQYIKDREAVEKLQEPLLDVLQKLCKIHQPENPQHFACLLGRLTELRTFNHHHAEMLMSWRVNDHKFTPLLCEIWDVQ
# Method in brief: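 Beta-lactamase reporter antagonist mode: HEK293T FXR-UAS-bla cells, titrated compound, CDCA stimulation, 16 h 37 C, CCF4 dye 2 h RT. Data normalized to CDCA 50 uM and DMSO; Hill-fit IC50.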
# [16] = molecular target: Bile acid receptor (Homo sapiens) (UniProt Q96RI1); assay: qHTS assay for small molecule agonists of farnesoid X receptor signaling (AID 588527; calls by dose curve; also: series mostly up to about 77 µM); settings: HEK293T FXR-UAS-bla, beta-lactamase ratio, 16 h; activation: stronger effect = higher value
# Method in brief: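 Quantitative HTS used FXR-UAS-bla HEK293T cells with 16 h compound incubation at 37 C. EC50 values came from concentration-response curves normalized to chenodeoxycholic acid.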
# [17] = molecular target: Peroxisome proliferator-activated receptor delta (Homo sapiens) (UniProt Q03181); assay: qHTS assay for small molecule agonists of peroxisome proliferator-activated receptor delta signaling (AID 588534; calls by dose curve)
# Peroxisome proliferator-activated receptor delta (Homo sapiens), sequence (Q03181 whole entry, looked up): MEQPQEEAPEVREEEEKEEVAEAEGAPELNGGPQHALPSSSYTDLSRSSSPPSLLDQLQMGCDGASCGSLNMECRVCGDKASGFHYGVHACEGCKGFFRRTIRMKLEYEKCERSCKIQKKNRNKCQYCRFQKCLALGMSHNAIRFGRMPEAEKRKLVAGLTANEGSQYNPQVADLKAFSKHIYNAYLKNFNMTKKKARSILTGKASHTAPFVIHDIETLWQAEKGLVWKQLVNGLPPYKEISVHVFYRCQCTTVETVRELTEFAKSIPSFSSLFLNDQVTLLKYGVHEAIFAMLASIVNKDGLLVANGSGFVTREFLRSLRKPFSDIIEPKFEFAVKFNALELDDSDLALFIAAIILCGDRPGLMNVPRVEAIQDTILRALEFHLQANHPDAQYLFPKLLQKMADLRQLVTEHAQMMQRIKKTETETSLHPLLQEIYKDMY
# Method in brief: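 Fluorescence from CCF4 substrate cleavage by beta-lactamase reporter, read 2 hrs at RT, measured agonist activity. Compounds were tested with 18 hrs exposure at 37 C. Concentration-response data fitted to Hill equation.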
# [18] = molecular target: Vitamin D3 receptor (Homo sapiens) (UniProt P11473); assay: qHTS assay for small molecule antagonists of vitamin D receptor signaling (AID 588541; calls by dose curve;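 also: receptor activated by calcitriol during compound treatment; series mostly up to about 77 µM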)
# Vitamin D3 receptor (Homo sapiens), sequence (P11473 whole entry, looked up): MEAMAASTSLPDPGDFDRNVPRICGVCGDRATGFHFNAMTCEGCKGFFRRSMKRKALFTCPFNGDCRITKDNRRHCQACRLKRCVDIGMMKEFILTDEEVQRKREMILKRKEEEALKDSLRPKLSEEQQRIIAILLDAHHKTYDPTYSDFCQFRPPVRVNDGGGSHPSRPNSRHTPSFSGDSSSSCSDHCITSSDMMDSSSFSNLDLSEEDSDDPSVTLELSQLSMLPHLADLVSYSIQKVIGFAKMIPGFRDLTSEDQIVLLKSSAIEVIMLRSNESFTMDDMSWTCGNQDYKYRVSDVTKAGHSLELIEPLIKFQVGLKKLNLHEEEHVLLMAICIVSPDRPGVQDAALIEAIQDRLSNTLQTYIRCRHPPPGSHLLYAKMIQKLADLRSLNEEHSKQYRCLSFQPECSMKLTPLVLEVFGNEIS
# Method in brief: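 Antagonist-mode beta-lactamase reporter assay: HEK293T VDR-UAS-bla cells were exposed to titrated compound alongside 1-alpha,25-dihydroxyvitamin D3 at 3 nM final for 16 h. Values were normalized to the 50 nM agonist control and DMSO basal, with IC50 and efficacy from Hill equation fits.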
# [19] = molecular target: Vitamin D3 receptor (Homo sapiens) (UniProt P11473); assay: qHTS assay for small molecule agonists of vitamin D receptor signaling (AID 588543; calls by dose curve)
# Method in brief: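 Reporter cells (HEK293T, VDR-UAS-bla) were seeded in medium with 2% charcoal-stripped serum and incubated 5 h, then compounds in concentration series were added for 16 h at 37 °C. Stimulation was scaled between DMSO basal and 50 nM 1α,25-dihydroxyvitamin D3.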
# [20] = qHTS assay for small molecule agonists of retinoid X receptor alpha signaling (AID 588544; calls by dose curve); settings: HEK293T RXRa-UAS-bla, beta-lactamase reporter, 18 h; 530 nm emission
# [21] = molecular target: Retinoic acid receptor RXR-alpha (Homo sapiens) (UniProt P19793); assay: as above
# Retinoic acid receptor RXR-alpha (Homo sapiens), sequence (P19793 whole entry, looked up): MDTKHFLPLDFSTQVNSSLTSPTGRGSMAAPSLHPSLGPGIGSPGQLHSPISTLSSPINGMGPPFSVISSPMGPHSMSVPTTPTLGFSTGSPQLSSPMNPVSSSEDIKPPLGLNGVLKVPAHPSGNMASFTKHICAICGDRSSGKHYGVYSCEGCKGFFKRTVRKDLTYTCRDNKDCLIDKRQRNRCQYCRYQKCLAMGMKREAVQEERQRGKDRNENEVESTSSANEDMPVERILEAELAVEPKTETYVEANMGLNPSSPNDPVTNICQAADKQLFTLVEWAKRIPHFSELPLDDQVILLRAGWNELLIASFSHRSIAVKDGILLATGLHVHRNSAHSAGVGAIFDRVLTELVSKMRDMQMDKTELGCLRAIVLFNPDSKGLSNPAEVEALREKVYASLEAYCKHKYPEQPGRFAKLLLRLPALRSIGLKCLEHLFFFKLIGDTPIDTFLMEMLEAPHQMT
smiles,measurement,setting,value
O=Cc1ccccc1,outcome,[1],inactive
same,outcome,[2],inactive
same,outcome,[3],inactive
same,Potency,[4],inactive
same,outcome,[5],inactive
same,outcome,[6],inactive
same,outcome,[7],inactive
same,outcome,[8],inactive
same,outcome,[9],inactive
same,outcome,[10],inactive
same,outcome,[11],inactive
same,outcome,[12],inactive
same,Potency,[13],inactive
same,outcome,[14],inactive
same,Potency,[15],inactive
same,activation,[16],-1.64% (inactive)
same,Potency,[17],inactive
same,outcome,[18],inactive
same,Potency,[19],inactive
same,max response,[20],10.9%
same,outcome,[21],inactive
